The supplement of paper PMC10849652
Of roughly 7,900 targets only a part is listed; those with a hit were picked by preference. About 0.6% of all pairs of compound and target were hits.

How the values were obtained:
Assay in all cases: log2 fold change, soluble protein after heating vs DMSO (PISA); higher = thermal stabilisation; K562 cells, 10 uM, 30 min; active = over 0.2 and 3.5 SD of the protein, either way, in both replicates (recomputed)
bafetinib = compound: Cc1ccc(NC(=O)c2ccc(CN3CC[C@H](N(C)C)C3)c(C(F)(F)F)c2)cc1Nc1nccc(-c2cncnc2)n1 [bafetinib]
Outline: (§1)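 Values are thermal stability changes relative to control samples and are taken from duplicates. They are stated as log2 fold changes. Before quantification by TMTpro 16plex LC-MS/MS with equalised channel sums, K562 cells at 2×10^6 cells/mL were treated with 10 μM compound for 30 min, heated in aliquots for 3 min across 48°C-58°C, pooled, extracted in PBS with 0.5% NP-40 at 4°C, and centrifuged at 21,000xg for 90 min to give the soluble supernatant.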

[1] = compound: Cc1cccc(CC(=O)N2CCc3c2ccc(-c2cn(C)c4ncnc(N)c24)c3F)n1
Outline: as §1

nilotinib = compound: Cc1cn(-c2cc(NC(=O)c3ccc(C)c(Nc4nccc(-c5cccnc5)n4)c3)cc(C(F)(F)F)c2)cn1 [nilotinib]
Outline: as §1

[2] = compound: Cc1nc(Nc2n[nH]c3c2CN(C(=O)N[C@H](CN(C)C)c2ccccc2)C3(C)C)c2sccc2n1
Outline: as §1

dasatinib = compound: Cc1nc(Nc2ncc(C(=O)Nc3c(C)cccc3Cl)s2)cc(N2CCN(CCO)CC2)n1 [dasatinib]
Outline: as §1

[3] = compound: Cc1ncc(-c2ccnc(Nc3ccc(S(C)(=O)=O)cc3)n2)n1C(C)C
Outline: as §1

[4] = compound: Cn1cc(-c2ccc3c(c2)CCN3C(=O)Cc2cccc(C(F)(F)F)c2)c2c(N)ncnc21
Outline: as §1

[5] = compound: Cn1cc(-c2ccc3nnc(C(F)(F)c4ccc5ncccc5c4)n3n2)cn1
Outline: as §1

tipifarnib = compound: Cn1cncc1[C@@](N)(c1ccc(Cl)cc1)c1ccc2c(c1)c(-c1cccc(Cl)c1)cc(=O)n2C [tipifarnib]
Outline: as §1

mubritinib = compound: FC(F)(F)c1ccc(/C=C/c2nc(COc3ccc(CCCCn4ccnn4)cc3)co2)cc1 [mubritinib]
Outline: as §1

Measured: log2 fold change

SPCS2 (UniProt Q15005)
inactive: bafetinib -0.057 | [1] 0.003 | nilotinib 0.014 | [2] -0.034 | dasatinib 0 | [3] 0 | [4] 0.053 | [5] 0.025 | tipifarnib -0.035 | mubritinib 0.037

SLC25A38 (UniProt Q96DW6)
inactive: bafetinib -0.08 | [1] -0.03 | nilotinib -0.03 | [2] 0.023 | dasatinib 0.143 | [3] -0.114 | [4] 0.022 | [5] 0.019 | tipifarnib 0.043 | mubritinib 0.052

STK38 (UniProt Q15208)
inactive: bafetinib 0.054 | [1] 0 | nilotinib -0.105 | dasatinib -0.136 | [3] 0.009 | [4] 0.035 | [5] 0.008 | tipifarnib -0.079 | mubritinib -0.083
active: [2] -0.343

TAF9 (UniProt Q16594)
inactive: bafetinib -0.076 | [1] -0.026 | nilotinib 0.061 | [2] -0.031 | dasatinib 0.146 | [3] -0.086 | [4] -0.12 | [5] -0.011 | tipifarnib 0.077 | mubritinib -0.005

TARBP1 (UniProt Q13395)
Chain of UniProt Q13395 (Q13395 whole entry, looked up): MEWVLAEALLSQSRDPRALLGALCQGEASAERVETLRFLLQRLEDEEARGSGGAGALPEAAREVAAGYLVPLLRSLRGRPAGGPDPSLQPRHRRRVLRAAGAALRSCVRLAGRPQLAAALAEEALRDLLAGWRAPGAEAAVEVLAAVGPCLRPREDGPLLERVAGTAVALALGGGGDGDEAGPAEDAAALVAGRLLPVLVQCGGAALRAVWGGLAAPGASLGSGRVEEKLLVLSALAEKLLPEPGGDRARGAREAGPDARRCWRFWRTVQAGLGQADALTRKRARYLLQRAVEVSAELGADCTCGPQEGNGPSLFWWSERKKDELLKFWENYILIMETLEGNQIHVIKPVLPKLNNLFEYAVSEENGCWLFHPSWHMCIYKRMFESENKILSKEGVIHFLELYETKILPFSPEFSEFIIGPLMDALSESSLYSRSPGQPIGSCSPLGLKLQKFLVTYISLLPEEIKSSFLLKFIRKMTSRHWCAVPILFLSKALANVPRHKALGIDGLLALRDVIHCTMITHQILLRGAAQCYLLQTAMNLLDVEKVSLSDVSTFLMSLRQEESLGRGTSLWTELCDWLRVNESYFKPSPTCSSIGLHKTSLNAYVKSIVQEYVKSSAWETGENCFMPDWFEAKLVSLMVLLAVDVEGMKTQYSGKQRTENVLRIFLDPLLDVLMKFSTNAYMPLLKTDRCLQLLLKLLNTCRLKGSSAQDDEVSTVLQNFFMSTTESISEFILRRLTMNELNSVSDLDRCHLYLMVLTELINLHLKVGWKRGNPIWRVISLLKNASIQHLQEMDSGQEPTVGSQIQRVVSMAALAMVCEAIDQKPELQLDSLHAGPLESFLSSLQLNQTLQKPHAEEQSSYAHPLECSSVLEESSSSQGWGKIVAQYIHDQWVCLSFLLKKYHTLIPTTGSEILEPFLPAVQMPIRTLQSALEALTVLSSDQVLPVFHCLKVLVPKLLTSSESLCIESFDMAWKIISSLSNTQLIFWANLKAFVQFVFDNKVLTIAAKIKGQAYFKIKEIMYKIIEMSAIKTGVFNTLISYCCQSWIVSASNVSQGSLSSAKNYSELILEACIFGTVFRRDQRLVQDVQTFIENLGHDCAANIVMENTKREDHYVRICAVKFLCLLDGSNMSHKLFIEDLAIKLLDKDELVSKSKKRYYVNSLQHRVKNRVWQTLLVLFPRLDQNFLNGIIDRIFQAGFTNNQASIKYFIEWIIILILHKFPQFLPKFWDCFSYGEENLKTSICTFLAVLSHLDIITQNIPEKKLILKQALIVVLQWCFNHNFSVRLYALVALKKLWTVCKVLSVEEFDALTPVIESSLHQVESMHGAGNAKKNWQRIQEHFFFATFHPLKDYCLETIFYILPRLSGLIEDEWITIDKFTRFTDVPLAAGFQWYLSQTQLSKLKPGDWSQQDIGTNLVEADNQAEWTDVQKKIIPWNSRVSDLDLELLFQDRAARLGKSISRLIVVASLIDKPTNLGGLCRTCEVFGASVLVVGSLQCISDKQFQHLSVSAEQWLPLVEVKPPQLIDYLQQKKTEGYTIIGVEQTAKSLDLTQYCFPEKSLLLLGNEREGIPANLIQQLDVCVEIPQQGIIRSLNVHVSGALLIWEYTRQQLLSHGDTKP
inactive: bafetinib -0.022 | [1] 0.005 | nilotinib 0.019 | [2] 0.081 | dasatinib -0.058 | [3] -0.026 | [4] 0.116 | [5] -0.013 | tipifarnib 0.036 | mubritinib -0.055

SLC27A4 (UniProt Q6P1M0)
inactive: bafetinib -0.026 | [1] 0.022 | nilotinib -0.098 | [2] -0.101 | dasatinib -0.113 | [3] 0.011 | [4] 0.003 | [5] 0.009 | tipifarnib 0.124
active: mubritinib 0.598

TEX30 (UniProt Q5JUR7)
inactive: bafetinib -0.01 | [1] -0.053 | nilotinib -0.147 | [2] -0.095 | dasatinib -0.2 | [3] -0.016 | [4] 0.084 | [5] -0.004 | tipifarnib -0.18 | mubritinib 0.033

SNX2 (UniProt O60749)
inactive: bafetinib -0.153 | [1] 0.088 | nilotinib -0.168 | [2] 0 | dasatinib -0.134 | [3] -0.275 | [4] 0.101 | [5] 0.021 | tipifarnib -0.056 | mubritinib 0.044

SMARCAD1 isoform 2 (UniProt Q9H4L7)
inactive: bafetinib 0.067 | [1] 0.014 | nilotinib 0.049 | [2] -0.056 | dasatinib -0.131 | [3] -0.049 | [4] 0.088 | [5] 0.034 | tipifarnib -0.144 | mubritinib 0.241

SMCHD1 (UniProt A6NHR9)
Chain of UniProt A6NHR9 (A6NHR9 whole entry, looked up): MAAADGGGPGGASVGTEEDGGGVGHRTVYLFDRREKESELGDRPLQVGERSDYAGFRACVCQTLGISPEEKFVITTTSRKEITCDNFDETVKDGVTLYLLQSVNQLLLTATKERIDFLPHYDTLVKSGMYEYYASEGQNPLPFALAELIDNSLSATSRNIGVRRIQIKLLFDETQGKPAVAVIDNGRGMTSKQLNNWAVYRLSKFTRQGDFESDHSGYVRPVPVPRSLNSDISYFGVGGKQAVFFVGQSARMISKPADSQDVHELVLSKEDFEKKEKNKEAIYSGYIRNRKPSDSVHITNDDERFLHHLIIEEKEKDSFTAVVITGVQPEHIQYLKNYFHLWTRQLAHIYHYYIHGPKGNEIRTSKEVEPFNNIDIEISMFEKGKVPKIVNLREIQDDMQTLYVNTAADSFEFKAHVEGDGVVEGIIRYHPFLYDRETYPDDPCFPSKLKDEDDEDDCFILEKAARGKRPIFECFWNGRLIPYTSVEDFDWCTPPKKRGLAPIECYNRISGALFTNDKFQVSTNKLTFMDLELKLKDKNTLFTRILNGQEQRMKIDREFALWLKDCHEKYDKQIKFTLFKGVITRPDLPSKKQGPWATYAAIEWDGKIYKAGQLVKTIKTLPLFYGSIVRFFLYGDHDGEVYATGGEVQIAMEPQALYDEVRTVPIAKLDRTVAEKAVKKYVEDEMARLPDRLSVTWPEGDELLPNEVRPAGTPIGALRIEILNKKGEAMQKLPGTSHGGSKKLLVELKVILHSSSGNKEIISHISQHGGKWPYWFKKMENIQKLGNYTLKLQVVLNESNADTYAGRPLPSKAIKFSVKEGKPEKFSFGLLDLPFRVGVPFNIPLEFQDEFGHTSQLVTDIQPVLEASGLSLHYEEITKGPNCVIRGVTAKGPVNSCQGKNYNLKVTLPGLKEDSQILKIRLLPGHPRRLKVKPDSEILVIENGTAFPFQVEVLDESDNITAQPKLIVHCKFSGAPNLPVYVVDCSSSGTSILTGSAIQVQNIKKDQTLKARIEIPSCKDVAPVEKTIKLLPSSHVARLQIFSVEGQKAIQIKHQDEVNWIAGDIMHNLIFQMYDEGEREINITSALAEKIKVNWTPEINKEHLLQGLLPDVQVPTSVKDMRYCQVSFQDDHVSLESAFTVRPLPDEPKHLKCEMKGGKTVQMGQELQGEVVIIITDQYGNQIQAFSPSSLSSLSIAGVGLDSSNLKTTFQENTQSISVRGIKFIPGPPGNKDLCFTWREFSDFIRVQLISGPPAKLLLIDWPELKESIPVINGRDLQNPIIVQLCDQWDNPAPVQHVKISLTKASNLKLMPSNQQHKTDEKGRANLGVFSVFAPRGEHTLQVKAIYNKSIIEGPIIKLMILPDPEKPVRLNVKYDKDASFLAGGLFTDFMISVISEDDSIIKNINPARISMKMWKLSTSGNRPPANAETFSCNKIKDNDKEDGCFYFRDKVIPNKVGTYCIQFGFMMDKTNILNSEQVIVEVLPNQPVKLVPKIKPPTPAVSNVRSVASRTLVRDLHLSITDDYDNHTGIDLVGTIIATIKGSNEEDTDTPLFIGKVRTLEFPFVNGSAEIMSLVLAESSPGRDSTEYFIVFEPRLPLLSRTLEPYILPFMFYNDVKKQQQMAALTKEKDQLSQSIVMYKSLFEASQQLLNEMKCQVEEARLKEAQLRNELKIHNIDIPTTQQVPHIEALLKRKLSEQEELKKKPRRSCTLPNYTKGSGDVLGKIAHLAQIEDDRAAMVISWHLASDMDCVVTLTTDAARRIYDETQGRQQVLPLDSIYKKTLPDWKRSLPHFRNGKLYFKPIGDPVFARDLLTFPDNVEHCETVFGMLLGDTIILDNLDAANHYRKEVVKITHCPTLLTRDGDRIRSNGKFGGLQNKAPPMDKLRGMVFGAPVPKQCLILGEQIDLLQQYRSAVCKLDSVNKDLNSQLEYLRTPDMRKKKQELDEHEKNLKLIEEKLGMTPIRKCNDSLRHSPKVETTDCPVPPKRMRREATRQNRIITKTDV
inactive: bafetinib 0.306 | [1] 0 | nilotinib 0.037 | [2] -0.011 | dasatinib -0.319 | [3] -0.044 | [4] -0.061 | [5] -0.084 | tipifarnib -0.003 | mubritinib -0.136

STOM (UniProt P27105)
Chain of UniProt P27105 (P27105 whole entry, looked up): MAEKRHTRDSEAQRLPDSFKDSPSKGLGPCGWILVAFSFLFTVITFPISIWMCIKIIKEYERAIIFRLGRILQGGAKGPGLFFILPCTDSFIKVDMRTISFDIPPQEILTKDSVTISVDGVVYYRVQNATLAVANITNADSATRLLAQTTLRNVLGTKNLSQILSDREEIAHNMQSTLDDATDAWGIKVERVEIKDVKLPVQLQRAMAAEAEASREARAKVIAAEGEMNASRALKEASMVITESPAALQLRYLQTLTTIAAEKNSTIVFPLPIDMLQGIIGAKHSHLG
inactive: bafetinib -0.01 | [1] 0.043 | nilotinib 0.039 | [2] -0.007 | dasatinib 0.039 | [3] -0.03 | [4] -0.043 | [5] 0.055 | tipifarnib 0.031 | mubritinib -0.008

SP3 (UniProt Q02447)
inactive: bafetinib 0.022 | [1] -0.018 | nilotinib -0.01 | [2] 0.093 | dasatinib 0 | [3] -0.042 | [4] -0.044 | [5] 0.103 | tipifarnib -0.041 | mubritinib -0.045

SUGP1 (UniProt Q8IWZ8)
inactive: bafetinib -0.033 | [1] 0.012 | nilotinib -0.019 | [2] -0.058 | dasatinib -0.139 | [3] -0.043 | [4] 0.08 | [5] -0.012 | tipifarnib -0.007 | mubritinib 0.063

TELO2 (UniProt Q9Y4R8)
inactive: bafetinib 0.069 | [1] 0.158 | nilotinib -0.023 | [2] -0.041 | dasatinib -0.039 | [3] 0.039 | [4] -0.058 | [5] 0.046 | tipifarnib -0.185 | mubritinib 0.103

TEX264 (UniProt Q9Y6I9)
active: [3] 0.845
inactive: bafetinib 0.391 | [1] 0.007 | nilotinib 0.241 | [2] 0.111 | dasatinib 0.265 | [4] 0.047 | [5] 0.114 | tipifarnib -0.006 | mubritinib 0.047

SMARCE1 (UniProt Q969G3)
Chain of UniProt Q969G3 (Q969G3 whole entry, looked up): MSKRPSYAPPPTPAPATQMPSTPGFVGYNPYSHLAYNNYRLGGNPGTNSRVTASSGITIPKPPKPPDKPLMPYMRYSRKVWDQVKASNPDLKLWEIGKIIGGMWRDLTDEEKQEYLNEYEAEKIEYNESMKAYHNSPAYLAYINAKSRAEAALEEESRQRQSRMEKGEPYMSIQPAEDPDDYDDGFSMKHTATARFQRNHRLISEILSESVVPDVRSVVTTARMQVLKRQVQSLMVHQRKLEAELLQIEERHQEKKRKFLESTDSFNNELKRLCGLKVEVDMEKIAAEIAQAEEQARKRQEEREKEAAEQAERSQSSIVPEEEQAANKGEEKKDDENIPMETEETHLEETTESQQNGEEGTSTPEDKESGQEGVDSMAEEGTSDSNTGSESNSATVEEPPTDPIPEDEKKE
inactive: bafetinib -0.181 | [1] 0.041 | nilotinib -0.191 | [2] 0.16 | dasatinib -0.07 | [3] -0.055 | [4] -0.056 | [5] -0.09 | tipifarnib -0.082 | mubritinib -0.274

SMAP (UniProt O00193)
Chain of UniProt O00193 (O00193 whole entry, looked up): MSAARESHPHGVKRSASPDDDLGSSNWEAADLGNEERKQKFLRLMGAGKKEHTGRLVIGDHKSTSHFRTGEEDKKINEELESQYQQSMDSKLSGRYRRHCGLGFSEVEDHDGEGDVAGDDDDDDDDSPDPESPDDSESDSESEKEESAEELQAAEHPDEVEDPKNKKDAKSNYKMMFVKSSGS
inactive: bafetinib 0.043 | [1] -0.022 | nilotinib -0.004 | [2] 0.006 | dasatinib 0.033 | [3] -0.011 | [4] 0.005 | [5] -0.027 | tipifarnib -0.042 | mubritinib 0.038

STK39 (UniProt Q9UEW8)
inactive: bafetinib -0.09 | [1] 0 | nilotinib -0.076 | [2] -0.028 | dasatinib -0.108 | [3] -0.016 | [4] -0.008 | [5] -0.032 | tipifarnib -0.031 | mubritinib -0.083

SRSF2 (UniProt Q01130)
inactive: bafetinib 0.02 | [1] -0.062 | nilotinib 0.007 | dasatinib 0.074 | [3] 0.034 | [4] -0.058 | [5] 0 | tipifarnib 0.085 | mubritinib -0.011
active: [2] -0.541

SNX5 (UniProt Q9Y5X3)
inactive: bafetinib -0.154 | [1] 0.11 | nilotinib -0.078 | [2] 0.006 | dasatinib -0.169 | [3] -0.314 | [4] 0.05 | [5] 0.001 | tipifarnib -0.027 | mubritinib 0.082

SRCAP (UniProt Q6ZRS2)
inactive: bafetinib -0.057 | [1] -0.001 | nilotinib 0.072 | [2] 0.152 | dasatinib -0.038 | [3] -0.007 | [4] -0.061 | [5] 0.037 | tipifarnib 0.083 | mubritinib 0.05

SLK isoform 2 (UniProt Q9H2G2)
active: [4] -0.289
inactive: bafetinib -0.032 | [1] -0.076 | nilotinib -0.041 | [2] -0.169 | dasatinib -0.085 | [3] 0.015 | [5] 0.004 | tipifarnib -0.018 | mubritinib 0.026

SPPL2B (UniProt Q8TCT7)
Chain of UniProt Q8TCT7 (Q8TCT7 whole entry, looked up): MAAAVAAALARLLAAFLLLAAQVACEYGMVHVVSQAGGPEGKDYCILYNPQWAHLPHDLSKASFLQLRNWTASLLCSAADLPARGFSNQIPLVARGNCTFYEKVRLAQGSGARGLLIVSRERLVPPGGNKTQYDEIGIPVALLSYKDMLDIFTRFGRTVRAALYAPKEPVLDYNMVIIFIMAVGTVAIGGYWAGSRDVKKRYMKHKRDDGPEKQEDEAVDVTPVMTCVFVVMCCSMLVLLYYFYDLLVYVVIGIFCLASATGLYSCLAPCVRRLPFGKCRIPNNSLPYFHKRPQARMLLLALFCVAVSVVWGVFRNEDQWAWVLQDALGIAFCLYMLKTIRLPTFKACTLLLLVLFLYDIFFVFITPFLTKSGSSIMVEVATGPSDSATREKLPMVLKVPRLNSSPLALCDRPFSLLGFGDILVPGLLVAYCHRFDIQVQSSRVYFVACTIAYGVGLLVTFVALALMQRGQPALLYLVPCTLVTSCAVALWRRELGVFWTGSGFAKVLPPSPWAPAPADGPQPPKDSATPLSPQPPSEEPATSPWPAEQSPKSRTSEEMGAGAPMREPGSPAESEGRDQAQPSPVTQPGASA
inactive: bafetinib -0.087 | [1] 0.066 | nilotinib -0.016 | [2] -0.006 | dasatinib -0.066 | [3] 0.009 | [4] 0.116 | [5] -0.118 | tipifarnib 0.036 | mubritinib -0.008

SRRM2 (UniProt Q9UQ35)
active: [2] -0.936
inactive: bafetinib 0.068 | [1] 0.044 | nilotinib 0.02 | dasatinib 0.079 | [3] -0.261 | [4] 0.048 | [5] 0.022 | tipifarnib 0.077 | mubritinib 0.035

STX17 (UniProt P56962)
inactive: bafetinib -0.049 | [1] -0.028 | nilotinib 0.028 | [2] -0.057 | dasatinib -0.027 | [3] -0.051 | [4] 0.071 | [5] 0.002 | tipifarnib -0.012 | mubritinib 0.074

ST3GAL2 (UniProt Q16842)
inactive: bafetinib 0.092 | [1] -0.008 | nilotinib 0.191 | [2] -0.042 | dasatinib 0.179 | [3] 0.081 | [4] -0.039 | [5] -0.022 | tipifarnib 0.076 | mubritinib -0.026

SLC7A6 (UniProt Q92536)
inactive: bafetinib 0.042 | [1] 0.029 | nilotinib 0.046 | [2] 0.008 | dasatinib 0.04 | [3] -0.007 | [4] 0.024 | [5] -0.087 | tipifarnib -0.016 | mubritinib 0.049

SUMO1 (UniProt P63165)
inactive: bafetinib -0.071 | [1] -0.023 | nilotinib -0.022 | [2] -0.078 | dasatinib 0.041 | [3] -0.04 | [4] -0.209 | [5] -0.068 | tipifarnib -0.35 | mubritinib 0.001

STEAP3 isoform 2 (UniProt Q658P3)
inactive: bafetinib -0.044 | [1] 0.058 | nilotinib -0.001 | [2] -0.061 | dasatinib -0.028 | [3] 0.03 | [4] 0.039 | [5] 0.11 | tipifarnib -0.085 | mubritinib -0.034
